From PubChem BioAssay (EPA / NIEHS)
The source made the active and inactive calls. Rule for the calls: active = hit-call score of the fitted dose curve at least 0.9, where 1 is the maximum; inactive = score below 0.9.

Assays:
[1] = APR_HepG2_P-H2AX_72hr: Apredica 72-hour HepG2 Assay for H2AX Phosphorylation (AID 2282916); conditions: imaging, actives raise or lower the signal;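 note: phospho-histone H2A.x immunostain intensity per cell marking DNA damage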
In short: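 HepG2; cpd 0.39–200 uM ×10 conc, duplicates; 0.5% DMSO; 72 hr. Fix 3.7% formaldehyde 30 min RT, 0.5% Triton X-100 10 min. Anti-phospho-H2A.x 1:200 + Hoechst 2 ug/mL, 60 min RT; ArrayScan imaging.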

[2] = APR_HepG2_MitoMembPot_72hr: Apredica 72-hour HepG2 Assay for Mitochondrial Membrane Potential (AID 2282917); conditions: imaging, actives raise or lower the signal
In short: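 Membrane potential read by MitoTracker Red CMXRos (250 nM, 30 min, pre-fixation) fluorescence imaging of HepG2 after 72 hr exposure. Ten concentrations, 0.39–200 uM, duplicate wells, 0.5% DMSO; fitted in both directions against DMSO baseline.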

[3] = APR_HepG2_MitoticArrest_72hr: Apredica 72-hour HepG2 Assay for Mitotic Arrest (AID 2282918); conditions: high-content imaging, actives raise or lower the signal
In short: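 HepG2, 72 hr exposure, 0.39–200 uM in duplicate, 0.5% v/v DMSO final. Formaldehyde-fixed, Triton-permeabilized, anti-phospho-histone H3/FITC plus Hoechst. ArrayScan imaging at 20x; curves fit bidirectionally against DMSO baseline.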

[4] = APR_HepG2_MicrotubuleCSK_72hr: Apredica 72-hour HepG2 Assay for Microtubule CSK Stabilty (AID 2282919); conditions: HepG2 microtubule cytoskeleton, high-content imaging, actives raise or lower the signal
In short: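 Read-out is tubulin fluorescence intensity from high-content imaging of HepG2 cells, with nuclei identified by Hoechst 33342. Treatment lasts 72 h at 0.39–200 uM, and curves are fitted bidirectionally against the DMSO negative control.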

[5] = APR_HepG2_P-H2AX_24hr: Apredica 24-hour HepG2 Assay for H2AX Phosphorylation (AID 2282920); conditions: high-content imaging, actives raise or lower the signal
In short: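 HCS fluorescence imaging of phospho-H2A.x immunostain (with Hoechst 33342 nuclear counterstain) in HepG2 after 24 hr compound exposure; 10 concentrations, 0.39–200 uM, duplicate wells, 0.5% v/v DMSO. Gain or loss of signal fitted relative to DMSO baseline.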

[6] = APR_HepG2_StressKinase_72hr: Apredica 72-hour HepG2 Assay for Stress Kinase (AID 2282921); conditions: HepG2 stress kinase (phospho-c-Jun) imaging, actives raise or lower the signal
In short: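 Dose 0.39–200 uM (10 pts, duplicate), 0.5% DMSO; 72 h; fix 3.7% formaldehyde 30 min RT; Triton permeabilize; anti-phospho-c-Jun/Cy3 + Hoechst 60 min RT; image 20x; fit gain/loss vs DMSO.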

[7] = APR_HepG2_StressKinase_24hr: Apredica 24-hour HepG2 Assay for Stress Kinase (AID 2282922); conditions: HepG2 stress kinase (phospho-c-Jun) imaging, actives raise or lower the signal
In short: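 HepG2, 24 hr dosing, 0.39–200 uM in duplicate, 0.5% DMSO; formaldehyde fix (3.7%), 0.5% Triton X-100; anti-phospho-c-Jun + Cy3 secondary, Hoechst counterstain; ArrayScan imaging; bidirectional curve fit vs DMSO baseline.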

[8] = APR_HepG2_MitoMass_72hr: Apredica 72-hour HepG2 Assay for Mitochondrial Mass (AID 2282924); conditions: high-content imaging, actives raise or lower the signal;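 note: MitoTracker Red CMXRos stain intensity per cell imaged as mitochondrial mass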
In short: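 HepG2, 72 hr cmpd, 10 conc 0.39–200 uM in dup, DMSO 0.5% v/v. MitoTracker Red CMXRos 250 nM 30 min pre-fix; formaldehyde 3.7% fix 30 min RT. HCS imaging, gain/loss fit vs DMSO.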

[9] = ATG_CRE_CIS: Attagene CIS-FACTORIAL HepG2 Assay for human cAMP Responsive Element (CRE) binding protein 3 (AID 2282926); conditions: HepG2 CRE cis-reporter, Attagene multiplexed mRNA; actives raise or lower the signal
In short: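 Endogenous CRE-binding activity in HepG2 is reported through a cis-regulated transfected reporter. Following a day of exposure, mRNA levels are determined by reverse transcription PCR and fluorescent fragment analysis; fits run in both directions versus DMSO.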

[10] = biological target: CCAAT/enhancer-binding protein beta (Homo sapiens) (UniProt P17676); assay: ATG_C_EBP_CIS: Attagene CIS-FACTORIAL HepG2 Assay for human CCAAT/Enhancer Binding Protein (C/EBP) beta (AID 2282927); conditions: HepG2 Attagene cis-factorial transcription factor reporter; actives raise or lower the signal
Chain of CCAAT/enhancer-binding protein beta (Homo sapiens) (P17676 whole entry, looked up, the tested form may be a part): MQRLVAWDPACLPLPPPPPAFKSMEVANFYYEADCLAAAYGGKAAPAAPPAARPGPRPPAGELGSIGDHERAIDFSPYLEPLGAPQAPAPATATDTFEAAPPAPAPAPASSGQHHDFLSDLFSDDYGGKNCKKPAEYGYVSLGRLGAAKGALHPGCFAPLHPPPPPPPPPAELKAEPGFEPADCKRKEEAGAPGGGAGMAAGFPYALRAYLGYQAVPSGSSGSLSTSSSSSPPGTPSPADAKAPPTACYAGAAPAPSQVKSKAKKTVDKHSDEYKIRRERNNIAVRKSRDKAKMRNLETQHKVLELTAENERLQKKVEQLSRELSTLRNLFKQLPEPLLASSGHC
In short: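 Endogenous C/EBPb-driven reporter transcripts measured in transfected human HepG2 cells at 24 h via RT-PCR and capillary electrophoresis of labelled fragments. Activity fitted in both directions relative to DMSO baseline.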

[11] = ATG_CMV_CIS: Attagene CIS-FACTORIAL HepG2 Assay for human CMV (Internal Marker) (AID 2282928); conditions: HepG2 CMV promoter reporter, transcription factor profiling; actives raise or lower the signal;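 note: endpoint acts as a background internal control marker rather than a target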
In short: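 After transient transfection of HepG2 with reporter transcription units driven by cis-regulatory promoters, cells receive test chemical for 24 h. Labeled reporter amplicons, digested with HpaI, are sized and quantified by capillary electrophoresis against DMSO.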

[12] = ATG_DR4_LXR_CIS: Attagene CIS-FACTORIAL HepG2 Assay for human Liver X Receptor (LXR), DR4 submotif (AID 2282929); conditions: HepG2 Attagene DR4 cis-reporter, mRNA transcription; actives raise or lower the signal
In short: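 Transiently transfected HepG2 liver cells; cis-regulated reporters; 24 h dosing. RT-PCR plus CE read-out of reporter mRNA. DMSO baseline, bidirectional curve fitting.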

[13] = biological target: Aryl hydrocarbon receptor (Homo sapiens) (UniProt P35869); assay: ATG_Ahr_CIS: Attagene CIS-FACTORIAL HepG2 Assay for human Aryl Hydrocarbon Receptor (Ahr) (AID 2282930); conditions: HepG2 AhR cis-factorial reporter transcription; actives raise or lower the signal
Chain of Aryl hydrocarbon receptor (Homo sapiens) (P35869 whole entry, looked up): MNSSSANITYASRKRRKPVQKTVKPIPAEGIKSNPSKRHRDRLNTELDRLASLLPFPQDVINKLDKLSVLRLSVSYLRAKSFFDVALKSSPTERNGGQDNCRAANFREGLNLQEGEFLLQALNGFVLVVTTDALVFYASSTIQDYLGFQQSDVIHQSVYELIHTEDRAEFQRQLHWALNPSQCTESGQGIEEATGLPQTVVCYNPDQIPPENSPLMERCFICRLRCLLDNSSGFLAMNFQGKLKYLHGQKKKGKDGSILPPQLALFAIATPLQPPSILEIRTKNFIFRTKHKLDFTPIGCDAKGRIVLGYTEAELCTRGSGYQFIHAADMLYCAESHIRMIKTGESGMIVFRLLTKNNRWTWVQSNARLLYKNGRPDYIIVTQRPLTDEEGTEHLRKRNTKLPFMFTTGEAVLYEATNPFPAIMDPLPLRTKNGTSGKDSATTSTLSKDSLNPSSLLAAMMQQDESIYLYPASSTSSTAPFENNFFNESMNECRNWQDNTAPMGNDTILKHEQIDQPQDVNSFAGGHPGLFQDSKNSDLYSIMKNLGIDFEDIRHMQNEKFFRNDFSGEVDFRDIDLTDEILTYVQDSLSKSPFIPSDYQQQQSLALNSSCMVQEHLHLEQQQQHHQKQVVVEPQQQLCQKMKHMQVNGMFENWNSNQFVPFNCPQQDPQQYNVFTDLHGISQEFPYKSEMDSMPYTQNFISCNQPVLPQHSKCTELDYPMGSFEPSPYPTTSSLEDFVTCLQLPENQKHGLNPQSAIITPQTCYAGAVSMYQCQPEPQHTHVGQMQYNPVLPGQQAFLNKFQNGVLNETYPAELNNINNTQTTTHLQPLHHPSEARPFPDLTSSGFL
In short: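 Reporter mRNA levels, quantified by RT-PCR and fluorescent capillary electrophoresis, reflect endogenous AhR transcriptional activity in HepG2 cells carrying transfected cis-promoter reporter constructs. Readout at 24 h post-dose; gain or loss fitted against DMSO baseline.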

[14] = ATG_AP_1_CIS: Attagene CIS-FACTORIAL HepG2 Assay for human Activator Protein 1 (AP-1) (AID 2282931); conditions: HepG2 Attagene cis-factorial AP-1 reporter mRNA; actives raise or lower the signal
In short: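 We transfected HepG2 cells transiently with a set of cis-regulated reporter transcription units, dosed them for 24 h, and quantified reporter mRNA via RT-PCR and capillary electrophoresis, scoring gain or loss of signal relative to DMSO.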

[15] = ATG_AP_2_CIS: Attagene CIS-FACTORIAL HepG2 Assay for human Activator Protein 2 (AP-2) (AID 2282932); conditions: HepG2 AP-2 cis-reporter, Attagene transcription factor profiling; actives raise or lower the signal
In short: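 HepG2, transient MRTU transfection, cis-regulated reporters; 24 h compound exposure; RNA isolated, RT-PCR, 6-FAM labelling, HpaI digest, CE fluorescence. DMSO = negative control/baseline, bidirectional fit.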

[16] = ATG_BRE_CIS: Attagene CIS-FACTORIAL HepG2 Assay for human Bone Morphogenetic Protein (BMP) Response Element (BRE) (AID 2282933); conditions: HepG2 BMP response element reporter, Attagene transcription factor profiling; actives raise or lower the signal
In short: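 Endogenous transcription factor activity at a BMP response element was monitored in transfected HepG2 cells 24 h after dosing. Fluorescent RT-PCR products were resolved by capillary electrophoresis, and activity was fitted in both directions versus DMSO.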

[17] = biological target: Retinoic acid receptor alpha (Homo sapiens) (UniProt P10276); assay: ATG_DR5_RAR_CIS: Attagene CIS-FACTORIAL HepG2 Assay for human Retinoic Acid Receptor Alpha (RARE), DR5 submotif (AID 2282934); conditions: HepG2 Attagene cis-factorial RARE DR5 reporter, mRNA; actives raise or lower the signal;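 for AC50: reporter responds to endogenous RAR alpha beta and gamma in HepG2 not RARA alone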
Chain of Retinoic acid receptor alpha (Homo sapiens) (P10276 whole entry, looked up): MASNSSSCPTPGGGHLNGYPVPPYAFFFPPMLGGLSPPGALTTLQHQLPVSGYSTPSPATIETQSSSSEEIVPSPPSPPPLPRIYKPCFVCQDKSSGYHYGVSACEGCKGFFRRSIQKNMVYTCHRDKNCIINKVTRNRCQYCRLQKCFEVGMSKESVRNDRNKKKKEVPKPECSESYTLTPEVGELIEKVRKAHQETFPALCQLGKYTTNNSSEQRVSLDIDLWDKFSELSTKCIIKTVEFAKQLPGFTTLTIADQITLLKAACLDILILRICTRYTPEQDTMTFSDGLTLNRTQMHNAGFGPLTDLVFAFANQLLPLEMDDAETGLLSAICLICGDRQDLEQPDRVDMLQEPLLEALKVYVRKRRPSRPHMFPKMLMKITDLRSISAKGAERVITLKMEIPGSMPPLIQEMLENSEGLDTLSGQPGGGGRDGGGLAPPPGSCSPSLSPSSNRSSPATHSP
In short: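 Reporter transcripts from a DR5-regulated unit, measured via RT-PCR plus capillary electrophoresis, reflect endogenous RAR activity in transiently transfected human HepG2 liver cells. Exposure lasted 24 h; gain or loss of signal scored against DMSO.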

[18] = biological target: Transcription factor E2F1 (Homo sapiens) (UniProt Q01094); assay: ATG_E2F_CIS: Attagene CIS-FACTORIAL HepG2 Assay for human E2F Transcription Factor 1 (AID 2282935); conditions: HepG2 Attagene cis-reporter, E2F reporter RNA transcripts; actives raise or lower the signal
Chain of Transcription factor E2F1 (Homo sapiens) (Q01094 whole entry, looked up): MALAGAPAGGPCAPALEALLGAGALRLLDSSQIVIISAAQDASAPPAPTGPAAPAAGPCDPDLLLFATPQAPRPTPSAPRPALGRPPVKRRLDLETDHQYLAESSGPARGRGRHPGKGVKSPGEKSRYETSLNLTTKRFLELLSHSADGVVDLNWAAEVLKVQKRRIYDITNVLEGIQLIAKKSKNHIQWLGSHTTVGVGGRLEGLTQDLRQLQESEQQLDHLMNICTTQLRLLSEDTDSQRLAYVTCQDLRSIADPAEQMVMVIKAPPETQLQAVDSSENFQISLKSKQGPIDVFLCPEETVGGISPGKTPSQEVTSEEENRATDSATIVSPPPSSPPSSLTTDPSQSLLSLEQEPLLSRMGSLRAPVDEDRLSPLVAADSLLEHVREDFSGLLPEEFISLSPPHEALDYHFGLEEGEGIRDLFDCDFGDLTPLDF
In short: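 Cis-element reporter mRNA induction in transiently transfected HepG2, 24 h exposure. Activity fitted in both directions relative to DMSO negative control.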

[19] = APR_HepG2_p53Act_72hr: Apredica 72-hour HepG2 Assay for p53 Activation (AID 2282923); conditions: high-content imaging, actives raise or lower the signal;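 note: average cellular p53 protein immunofluorescence intensity in HepG2 cells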
In short: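 10-pt conc. 0.39–200 uM, duplicate, 0.5% DMSO; 72 hr exposure; 3.7% formaldehyde fix, 0.5% Triton perm; sheep anti-p53/Cy5 + Hoechst; ArrayScan 20x, 6 images/well; gain/loss fit vs DMSO.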

[20] = APR_HepG2_NuclearSize_72hr: Apredica 72-hour HepG2 Assay for Nuclear Size (AID 2282925); conditions: high-content imaging, actives raise or lower the signal
In short: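 HepG2; cpd 0.39–200 uM, 10 conc, duplicate; 72 h; DMSO 0.5% v/v; fix 3.7% formaldehyde 30 min RT; Triton permeabilization; Hoechst 2 ug/mL; HCS imaging 20x; nuclear diameter; gain/loss fit vs DMSO.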

Measured: AC50

CCCC(=O)O
inactive: [1] | [2] | [3] | [4] | [5] | [6] | [7] | [8] | [10] | [12] | [13] | [14] | [15] | [16] | [17] | [18]
active: [9] 0.0135 µM | [11] 44.4 µM

O=C1OC(c2ccc(O)cc2)(c2ccc(O)cc2)c2ccccc21
active: [1] 31 µM | [3] 50.9 µM | [4] 97.3 µM | [5] 73.3 µM | [6] 40 µM | [19] 29.2 µM | [8] 102 µM | [9] 27.2 µM | [10] 184 µM | [11] 177 µM | [12] 54.9 µM | [15] 48.1 µM | [17] 4.2 µM
inactive: [2] | [7] | [20] | [16] | [18]

CC(N)=O
inactive: [1] | [2] | [3] | [4] | [5] | [6] | [7] | [8] | [20] | [9] | [10] | [11] | [12] | [14] | [15] | [16] | [17]

O=C(O)CN(CC(=O)O)CC(=O)O
inactive: [1] | [2] | [3] | [4] | [5] | [6] | [7] | [19] | [8] | [20] | [9] | [10] | [11] | [12] | [14] | [15] | [16] | [17] | [18]

Nc1nc(Cl)nc2c1ncn2[C@H]1C[C@H](O)[C@@H](CO)O1
inactive: [2] | [4] | [6] | [7] | [8] | [9] | [10] | [12] | [15] | [16] | [18]
active: [1] 0.0288 µM | [3] 0.089 µM | [5] 0.551 µM | [19] 0.038 µM | [11] 23.7 µM

Cc1cc(SC2=C(O)C[C@@](CCc3ccc(N)cc3)(C(C)C)OC2=O)c(C(C)(C)C)cc1CO
inactive: [1] | [2] | [3] | [4] | [5] | [6] | [7] | [19] | [8] | [9] | [10] | [11] | [12] | [15] | [16] | [18]

CO[C@@H]1COCC[C@@H]1N[C@@H]1CC[C@@](C(=O)N2CCc3ncc(C(F)(F)F)cc3C2)(C(C)C)C1
inactive: [1] | [2] | [3] | [4] | [5] | [6] | [7] | [19] | [8] | [20] | [9] | [10] | [11] | [12] | [13] | [15] | [16] | [18]
